Consider 40 compounds from PubChem BioAssay (NCATS).

Structures are written as SMILES. Values without a mark were called inactive. Calls of active or inactive are those of the source. Calls follow the shape of the dose curve; as a rule, active = well fitted curve in the direction sought with a large enough effect; inconclusive = small, poorly fitted or top-dose-only effect, or another doubt; inactive = no such curve, though single readings can be large or run the other way.

Sequence of Alpha-galactosidase (Coffea arabica) (Q42656 whole entry, looked up): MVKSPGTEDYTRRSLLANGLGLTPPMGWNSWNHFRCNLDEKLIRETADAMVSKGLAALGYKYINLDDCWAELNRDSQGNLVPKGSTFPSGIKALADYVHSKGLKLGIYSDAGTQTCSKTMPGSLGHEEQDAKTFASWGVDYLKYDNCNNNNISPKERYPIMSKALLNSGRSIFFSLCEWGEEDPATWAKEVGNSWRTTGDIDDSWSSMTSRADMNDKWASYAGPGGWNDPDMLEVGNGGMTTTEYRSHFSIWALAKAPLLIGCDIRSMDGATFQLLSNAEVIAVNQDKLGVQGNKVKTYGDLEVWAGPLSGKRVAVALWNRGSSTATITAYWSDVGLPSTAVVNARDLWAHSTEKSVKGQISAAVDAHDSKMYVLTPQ

This assay has as its target Alpha-galactosidase (Coffea arabica) (UniProt Q42656). Description: Counterscreen for Glucocerebrosidase Inhibitors: qHTS Assay for Coffee Bean alpha-Galactosidase at pH 4.5 (AID 957).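 Also: plate controls were enzyme alone for no effect and no enzyme for full effect.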 To be noted: purified coffee bean alpha-galactosidase, fluorogenic substrate; series mostly up to 76.9 µM; activity change, negative = inhibition: at the top concentration. The text has this: NIH Chemical Genomics Center [NCGC]
NIH Molecular Libraries Screening Centers Network [MLSCN]
PI Name: Zheng, Wei [NIH]
Alpha-galactosidase is a homodimeric glycoprotein that hydrolyzes the terminal alpha-galactosyl moieties from glycolipids and glycoproteins. Deficiency of this enzyme results in Fabry Disease with progressive accumulation of globotriaosylceramide and other glycosphingolipids in vascular endothelial cells that causes renal failure, myocardial infarction and stroke, and premature death in patients. It has reported that the improper folding and trafficking of alpha-galactosidase resulted from the genetic mutations may account for a significant numbers of Fabry patients. […] We optimized this coffee bean alpha-galactosidase assay in 1536-well plate format as a counter-screen assay for identifying the selective small molecule inhibitors of other lysosomal enzymes.
NCGC Assay Protocol Summary:
This is a fluorogenic enzyme assay with 4-Methylumbelliferyl alpha-D-galactopyranoside as the substrate and green coffee bean […] (from Sigma-Aldrich) as the enzyme preparation. Upon the hydrolysis of this fluorogenic substrate, the resulting product, […]. 4-Methyllumbelliferone, can be excited at 365 nm and emits at 440 nm which can be detected by a standard fluorescence plate reader. Data were normalized to the controls for basal activity (without enzyme) and 100% activity (with enzyme). In the AC50 values were determined from concentration-response data modeled with the standard Hill equation.
Assay buffer: 50 mM citric acid, 0.005% Tween-20, pH 4.5. (pH 5.9 is an optimal condition for this enzyme assay. This assay in pH 4.5 is used for comparison the inhibitor activities with the human alpha-galactosidase assay)
1536-well assay protocol for the coffee bean alpha-galactosidase:
(1) Add 2 ul/well of enzyme (2 nM final)
(2) Add 23 nL compounds in DMSO solution. The final titration was 0.7 nM to 77 uM.
(3) Add 1 ul of substrate (80 uM final)
(4) Incubate at room temperature for 20 min.
(5) Add 2 ul stop solution (1M NaOH and 1M Glycine mixture, pH 10)
(6) Detect the assay plate in a ViewLux plate reader (PerkinElmer) with Ex=365 nm and Em=440nm.
Keywords: Alpha-galactosidase, Fabry Disease, pharmacological chaperone, chaperone therapy, high throughput screening, alpha-galactosidase inhibitor, MLSMR, MLSCN, NIH Roadmap, qHTS and NCGC
(The purpose of a counterscreen is to sort out artefacts and off-target activity.)
As to `O=C(O)c1nn(Cc2ccc(Cl)cc2Cl)c2ccccc12`, the “activity change, negative = inhibition” value is 0.716%.
Still for that read-out and setting: the figure for `COC(=O)C1=C(C)NC(C)=C(C(=O)OC)C1c1ccccc1[N+](=O)[O-]` is -4.14%.
Still for that read-out and setting: the figure for `Brc1c(NC2=NCCN2)ccc2nccnc12` is 1.12%.
Turning to `CCCCNc1cc(C(=O)O)cc(S(N)(=O)=O)c1Oc1ccccc1`, the “activity change, negative = inhibition” value was -2.1%.
On the same count and under the same terms, the figure for `CCNC(=O)N1CCN(CCCC(c2ccc(F)cc2)c2ccc(F)cc2)CC1` is -2.7%.
For the compound `C#CCN(C)Cc1ccccc1`, the “activity change, negative = inhibition” value was -2.37%.
Consider `Cc1ccc(N(CC2=NCCN2)c2cccc(O)c2)cc1`, for which the “activity change, negative = inhibition” value is -4.24%.
Still for that read-out and setting: the figure for `C[C@]12CCC(=O)C=C1CC[C@@H]1[C@@H]2CC[C@@]2(C)[C@H]1CC[C@]2(O)C(=O)CO` is -2.75%; for `CN(C)CCN(Cc1cccs1)c1ccccn1` it is -3.7%; for `O=C(c1ccc(F)cc1)C1CCN(CCn2c(=O)[nH]c3ccccc3c2=O)CC1` it is -2.42%.
Still for that read-out and setting: the figure for `NS(=O)(=O)c1cc2c(cc1Cl)NCNS2(=O)=O` is -3.42%.
For `CCCCNc1ccc(C(=O)OCCN(C)C)cc1`, the “activity change, negative = inhibition” value was -0.752%.
On the same count and under the same terms, the figure for `NC(N)=NC(=O)c1nc(Cl)c(N)nc1N` is -3.02%; for `Cc1cc(C(C)(C)C)c(O)c(C)c1CC1=NCCN1` it is -0.675%; for `NC(=O)CN1CCCC1=O` it is 4.72%.
On the same count and under the same terms, in the case of `C[n+]1cc2c3c(ccc2c2ccc4cc5c(cc4c21)OCO5)OCO3` it was 0.485%; in that of `c1cnc(N2CCN(Cc3ccc4c(c3)OCO4)CC2)nc1`, -4.37%; in that of `NCCc1ccc(O)c(O)c1`, 1.88%.
As to `O=C(O)CN(CCOCCOCCN(CC(=O)O)CC(=O)O)CC(=O)O`, the “activity change, negative = inhibition” value was 1.22%.
As to `CC(C)(C)c1ccc(C(O)CCCN2CCC(C(O)(c3ccccc3)c3ccccc3)CC2)cc1` (stereo not given), the “activity change, negative = inhibition” value was -3.83%.
Still for that read-out and setting: in the case of `Clc1ccc(Cn2c(CN3CCCC3)nc3ccccc32)cc1` it was -3.34%; in that of `CCCn1cnc2c1c(=O)n(CCCCC(C)=O)c(=O)n2C`, -0.651%; in that of `CCN(CC)CC(=O)Nc1c(C)cccc1C`, -0.899%.
Take `O=C(Nc1ccc([N+](=O)[O-])cc1Cl)c1cc(Cl)ccc1O`: the “activity change, negative = inhibition” value is 0.0268%.
Still for that read-out and setting: the figure for `CCCOc1ccccc1-c1nc2n[nH]nc2c(=O)[nH]1` is 0.105%; for `Nc1ccn([C@H]2CC[C@@H](CO)O2)c(=O)n1` it is 3.85%.
On the same count and under the same terms, in the case of `c1ccc2nc(N3CCNCC3)ccc2c1` it was -0.498%; in that of `Nc1c2c(nc3ccccc13)CCCC2`, 3.54%; in that of `CC1=C(CC(=O)O)c2cc(F)ccc2/C1=C\c1ccc(S(C)=O)cc1` (stereo not given), 1.74%.
On to `COc1ccc2c(c1)c(CC(=O)O)c(C)n2C(=O)c1ccc(Cl)cc1`, for which the “activity change, negative = inhibition” value is -1.45%.
Same read-out and setting: in the case of `C[N+](C)(C)CCOC(=O)CCC(=O)OCC[N+](C)(C)C` it was 3.22%; in that of `NC(=O)CC[C@@H](N)C(=O)O`, 1.9%.
Regarding `CNC[C@H](O)c1ccc(O)c(O)c1`, the outcome was inactive.
Take `CC1=C(CC(=O)O)c2cc(F)ccc2/C1=C\c1ccc(S(C)(=O)=O)cc1`: the “activity change, negative = inhibition” value is -4.62%.
With `COc1cc2c(cc1OC)-c1cc(=Nc3c(C)cc(C)cc3C)n(C)c(=O)n1CC2`, the “activity change, negative = inhibition” value is -2.75%.
Regarding `O=C(O)CCc1nc(-c2ccccc2)c(-c2ccccc2)o1`, the “activity change, negative = inhibition” value is -2.18%.
Same read-out and setting: the figure for `COc1nc(C)nc(Cl)c1NC1=NCCN1` is 1.25%; for `CC(C)NCC(O)COc1ccc(COCCOC(C)C)cc1` (stereo not given) it is -3.29%; for `CN(C)C(=O)Oc1cccc([N+](C)(C)C)c1` it is 1.8%.
On the same count and under the same terms, in the case of `CCCCCCCCC(=O)NCc1ccc(O)c(OC)c1` it was -3.24%.
